Compound activity: PubChem, National Center for Advancing Translational Sciences (NCATS)
KB-3-1 tox: KB-3-1 parental cell cytotoxicity | AID 1347075 | Potency, µM (titrated, usually from 46.1 µM), actives largely listed as cytotoxic | actives 1.4% (n = 400,000) | KB-3-1 viability, CellTiter-Glo ATP luminescence, 72 h; also: % is scaled to controls: 0 for no effect and ±100 for the full control effect; nearly all actives have a fitted effect of over 60% in size
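Using CellTiter-Glo luminescence, growth of non-resistant KB-3-1 adenocarcinoma cells is assessed 72 h after pin-tool compound addition at 37 °C. Normalized responses across the concentration series yield fitted curves.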
KB-V1 MDR tox: kills drug-selected multidrug resistant KB-V1 cells; KB-V1 MDR cells viability, CellTiter-Glo, 72 h; Potency, µM (highest dose often 46.1 µM), usual class: cytotoxic; actives 3.4% (n = 400,000); also: % is scaled to controls: 0 for no effect and ±100 for the full control effect; nearly all actives have a fitted effect of over 60% in size
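Readout: CellTiter-Glo luminescence, 10 min after addition. Cells: KB-V1 MDR subline, 72 h at 37 degrees C with compound. Analysis: corrected, normalized data fitted to concentration-effect curves.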
HT1080 IDH1KD tx: kills HT-1080 cells with IDH1 knockdown. HT-1080 IDH1 knockdown viability, ATP luminescence, 48 h. Potency, µM (titrated, usually from 46.1 µM), without a hit: at the top dose activity, negative = toxicity, usual class: cytotoxic. actives 2% (n = 360,000). AID 686971;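 also: 0% = DMSO wells and -100% = cell-free medium wells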
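Viability of IDH1-knockdown HT-1080 fibrosarcoma cells was assessed by CellTiter-Glo after 48 h at 37 °C with titrated compound; concentration-effect curves were classified by fit quality and response size.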
HT1080-NT tox: kills 2HG-producing HT-1080-NT fibrosarcoma cells | HT-1080-NT fibrosarcoma viability, CellTiter-Glo ATP luminescence, 48 h | Potency, µM (highest dose often 46.1 µM), for inactives: at the top dose activity, negative = less viability, hits mostly cytotoxic | actives 1.6% (n = 360,000) | AID 686970;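 also: NT is the 2HG producing partner of a matched IDH1 knockdown line; 0% = DMSO-treated cells and -100% = media-only wells without cells; nearly all actives have a fitted effect of over 55% in size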
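HT-1080-NT; 750 cells/well; 5% FBS RPMI; 48 h compound, 37 degrees C; CellTiter-Glo luminescence; curve fitting and curve-class assignment.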
MCF10A rerep: inducers of DNA re-replication in MCF 10A breast cells; MCF 10A DNA re-replication, Hoechst nuclear intensity, 48 h; Potency, µM (doses to about 46.1 µM), for the others: at the top dose activity, positive = re-replication, actives largely listed as activators; actives 2.9% (n = 350,000); also: % of control where 0% means no effect; nearly all actives have a fitted effect of over 50% in size
SW480 rereplic: DNA re-replication induction in SW480 cells | Potency, µM (titrated, usually from 46.1 µM), for the others: at the highest dose re-replication activation, usual class: activators | AID 624297 | actives 1.8% (n = 340,000) | SW480 DNA re-replication, Hoechst DNA content imaging, 48 h; also: % of control where 0% means no effect; nearly all actives have a fitted effect of over 55% in size
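Image-based DNA-content assay: after two days of treatment, nuclei were labelled with the DNA dye Hoechst and imaged, and hits were compounds raising the count of nuclei showing high fluorescence intensity.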
* = called active by the depositor; i = inactive; ? = inconclusive; nt = no result given; [ ] = remark or other dose. An excerpt weighted towards active compounds, which were near 8% of everything screened. Calls follow the shape of the dose curve; as a rule, active = well fitted curve in the direction sought with a large enough effect; inconclusive = small, poorly fitted or top-dose-only effect, or another doubt; inactive = no such curve, though single readings can be large; an effect the other way counts as inactive or inconclusive. Potency is read from the fitted curve at half-maximal effect.

SMILES	KB-3-1 tox	KB-V1 MDR tox	HT1080 IDH1KD tx	HT1080-NT tox	MCF10A rerep	SW480 rereplic
Cc1ccc2[nH]c(=O)c(CN(Cc3nnnn3C3CCCC3)C3CCCCC3)cc2c1	i	i	-5.7%	0.6%	20.7%	16.8%
COc1cc2c(cc1OC)C(c1cccs1)N(C(=O)c1cccnc1)CC2 (stereo not drawn)	5.8µM*	?	?	-28.4%	?	5.17µM*
O=C(N/N=C/c1ccccc1O)C1SCCCS1	?	i	16.4µM*	?	2.1%	?
COc1cc(C(=O)NCCCc2nc3ccccc3n2CC(C)C)cc(OC)c1OC	i	i	nt	nt	nt	nt
COc1ccccc1Cc1nc2ccccc2nc1SCC(=O)N1CCN(c2ccccc2)CC1	i	i	nt	nt	nt	nt
CSc1ccc(CCNC(=O)CCc2c(C)nc3c(-c4ccccc4)c(C)nn3c2C)cc1	i	i	nt	nt	nt	nt
COc1ccccc1Cc1nc2ccccc2nc1SCC(=O)N1CCC(C)CC1	i	i	nt	nt	nt	nt
COc1ccc(Cn2nnnc2CN(Cc2cc3cc(C)ccc3[nH]c2=O)C2CCCC2)cc1	i	16.4µM*	15.1%	0.0%	23.1µM*	13.8%
CCOC(=O)c1c(NC(=O)c2ccc(Cl)s2)sc(C)c1C	i	i	22.3%	0.0%	?	?
CCOc1ccc(-n2ccnc2SCC(=O)Nc2cc(C)on2)cc1	i	14.6µM*	-8.7%	0.9%	-2.0%	3.3%
CN(c1ccccc1C(=O)Nc1cccc(Cl)c1Cl)S(C)(=O)=O	i	16.4µM*	-3.5%	-2.8%	0.2%	1.9%
Cn1nnnc1Sc1ncnc2scc(-c3ccccc3Br)c12	i	i	nt	nt	18.8%	?
C=CCNC(=S)N/N=C(\C)c1cccc(OC)c1	i	23.1µM*	10.8%	-4.0%	-1.5%	3.7%
CCOc1ccc(S(=O)(=O)N2CCN(c3cc(Cl)ccc3Cl)CC2)c2ccccc12	i	?	nt	nt	nt	nt
O=C(Nc1nccs1)C1Cc2ccccc2CN1S(=O)(=O)c1ccc(F)cc1 (stereo not drawn)	i	i	-6.3%	1.5%	425.2%[0.0737 µM]	4.11µM*
CCC(C)n1c(=O)c(C(=O)Nc2ccccc2S(N)(=O)=O)c(O)c2ccccc21 (stereo not drawn)	16.4µM*	?	?	?	?	22.3%
CN1CCN(c2cccc(Nc3nn4c(=O)c5ccc(Br)cc5nc4s3)c2)CC1	i	i	nt	nt	nt	nt
C=C1CC2C(CCC3(C)C2CCC3(O)C(C)=O)C2(C)CCC(=O)C=C12 (stereo not drawn)	20.6µM*	20.6µM*	-28.6%	?	23.1µM*	-11.4%[9.22 µM]
O=C(NC1CCCCCC1)c1cc2c(Cl)nc3ccccc3c2s1	i	?	nt	nt	nt	nt
COc1cccc(NC(=O)c2ccc(NC(=O)C(C)(C)C)cc2)c1	i	23.1µM*	-10.1%	-1.3%	-5.8%	-134.4%
CS(=O)(=O)N1CCC(n2c(C(F)(F)F)nc3cccnc32)CC1	i	i	nt	nt	nt	nt
CC1(Br)C(Sc2ccccc2[N+](=O)[O-])=Nc2ccccc21 (stereo not drawn)	?	?	?	6.51µM*	nt	nt
Cc1ccccc1NC(=O)CSc1cn[nH]n1	i	i	3.7%	13.4%	?	-4.6%
O=C(CCCCCNC(=O)c1ccccc1)N/N=C/c1ccco1	i	i	6.8%	0.8%	1.4%	-2.8%
CSc1nnc(CSCc2ccc(Cl)cc2Cl)n1-c1ccccc1	i	?	?	-0.4%	11.2µM*	19.1%
SMILES	KB-3-1 tox	KB-V1 MDR tox	HT1080 IDH1KD tx	HT1080-NT tox	MCF10A rerep	SW480 rereplic
O=C(NCCOc1ccccc1F)c1cc([N+](=O)[O-])ccc1N1CCOCC1	?	i	8.2µM*	6.51µM*	?	9.2µM*
Cc1cccc(NS(=O)(=O)c2ccc(-c3cnc(C4CC4)o3)cc2)c1C	0.184µM*	?	?	?	?	?
Cc1ccc2[nH]c(C(=O)N/N=C/c3ccc([N+](=O)[O-])cc3)c(C)c2c1	?	i	-9.1%	-11.1%	?	11.4%
COc1ccc2[nH]c(=O)c(CN(C(=O)c3cccc(Cl)c3)c3ccccc3OC)cc2c1	i	i	nt	nt	nt	nt
O=C(NN1CCCCC1)c1cccc(COc2ccc(Cl)cc2)c1	i	14.6µM*	8.3%	5.7%	12.4%	-4.5%
Clc1ccc(CSc2cnnc3ccccc23)cc1Cl	i	i	-13.5%	-11.9%	-15.5%	-10.0%
CN(C)CCNc1ncnc2c1sc1nc(N3CCCC3)c3c(c12)CC(C)(C)OC3	i	?	20.6µM*	?	?	?
COc1ccc(C2=NN(C)C(=NCc3ccccc3)SC2)cc1	?	23.1µM*	0.3%	-10.9%	27.0%	3.8%
C=C1C=C(C(F)F)n2ncc(C(=O)Nc3ccc(N(CC)CC)cc3)c2N1	?	i	nt	nt	nt	nt
O=C(COc1ccc(Br)cc1CNC1CCCCC1)NCCc1ccccc1	?	?	18.4µM*	23.1µM*	12.7%	?
CCOc1ccccc1Nc1nnc(SCC(=O)Nc2nc(-c3ccc(OC)cc3)cs2)s1	i	i	9.4%	-5.4%	-0.4%	-0.3%
N#Cc1ccc(/C=C2/C=Cc3ccccc32)cc1	i	i	nt	nt	nt	nt
CCOC(=O)Nc1nc(-c2ccccc2)c(C(=O)c2ccc(Cl)cc2)s1	1.16µM*	1.3µM*	0.517µM*	?	?	2.91µM*
COc1cc(/C=N/Nc2ccc([N+](=O)[O-])cn2)cc(OC)c1O	i	i	?	?	20.6µM*	16.4µM*
COc1cc(/C=C/c2nc3cc(Cl)ccc3c(=O)n2-c2ccc(C)cc2C)cc(OC)c1OC	i	i	nt	nt	nt	nt
O=C1Nc2ccccc2/C1=C/c1ccc([N+](=O)[O-])cc1	i	i	4.3%	-1.3%	0.8%	-3.0%
CCC(=O)Oc1ccc(C2Nc3ccccc3-c3nnc(SC)nc3O2)cc1 (stereo not drawn)	i	i	nt	nt	nt	nt
CC1(C)SC(=S)N(/N=C/c2cccnc2)C1N(O)C(=O)NC1CCCCC1 (stereo not drawn)	i	i	13.4%	20.8%	-2.0%	-10.4%
Cc1ccc(C)c2[nH]c(=O)c(CN(Cc3nnnn3C3CCCCC3)CC3CCCO3)cc12 (stereo not drawn)	i	i	?	-20.1%	?	24.7%
CN(Cc1nc2ccccc2[nH]1)C(=O)C1CCC(=O)N(CCc2cccc(F)c2)C1 (stereo not drawn)	i	i	-0.7%	0.1%	-2.1%	-2.8%
CCCCCCn1c(N2CCN(c3cccc(Cl)c3)CC2)nc2c1c(=O)[nH]c(=O)n2C	?	16.4µM*	-5.5%	-0.3%	?	-2.1%
